# Measurements published in PubChem BioAssay AID2796 (The Scripps Research Institute Molecular Screening Center, 2010).
# Out of some 320,000 compounds screened, about 8,000 (2.5%) were called active. The sample as a whole holds a higher share of actives than the screen did. A number with no mark means an inactive call. Cut-off read from the data, not from the text of the source: active = activation above about 47%; inactive = the rest.
# Target: Aryl hydrocarbon receptor (Homo sapiens) (UniProt P35869)
# Sequence (P35869 whole entry, looked up): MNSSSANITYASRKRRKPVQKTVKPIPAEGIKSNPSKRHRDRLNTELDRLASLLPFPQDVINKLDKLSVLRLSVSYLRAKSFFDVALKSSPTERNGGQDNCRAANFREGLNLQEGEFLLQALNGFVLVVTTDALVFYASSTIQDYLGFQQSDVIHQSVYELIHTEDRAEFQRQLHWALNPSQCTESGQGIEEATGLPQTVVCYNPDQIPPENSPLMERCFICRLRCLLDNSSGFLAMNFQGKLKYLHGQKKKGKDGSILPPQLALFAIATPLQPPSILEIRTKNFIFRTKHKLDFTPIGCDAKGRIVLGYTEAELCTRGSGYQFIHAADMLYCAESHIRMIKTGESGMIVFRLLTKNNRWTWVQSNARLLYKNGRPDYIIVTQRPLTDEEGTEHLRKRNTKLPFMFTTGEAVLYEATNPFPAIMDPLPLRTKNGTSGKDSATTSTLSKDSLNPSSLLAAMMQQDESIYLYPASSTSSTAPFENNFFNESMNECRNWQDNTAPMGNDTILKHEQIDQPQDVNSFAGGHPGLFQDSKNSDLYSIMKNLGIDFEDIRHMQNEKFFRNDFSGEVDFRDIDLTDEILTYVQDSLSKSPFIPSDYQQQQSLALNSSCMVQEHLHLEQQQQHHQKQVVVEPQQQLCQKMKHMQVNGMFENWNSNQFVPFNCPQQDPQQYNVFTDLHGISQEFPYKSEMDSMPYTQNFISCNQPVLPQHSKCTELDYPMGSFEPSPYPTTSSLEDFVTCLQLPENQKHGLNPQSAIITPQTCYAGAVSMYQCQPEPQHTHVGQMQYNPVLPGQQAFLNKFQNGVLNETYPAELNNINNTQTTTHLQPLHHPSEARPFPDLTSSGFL
# Assay: AHR activators, primary screen, cell-based, luminescence, luciferase reporter, human (AID 2796);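 note: 0% = vehicle wells and 100% = reference agonist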
# Conditions: AHR-responsive luciferase reporter cells, at 5 µM, hits give high values
row,SMILES,activation
1,CCOc1ccc(C2=CC(c3ccccc3)n3ncnc3N2)cc1 (stereo not given),-3.83%
2,c1ccc(-n2nc3ccccc3n2)cc1,-5.11%
3,COc1ccc(CCNC(=O)COc2ccc3c(c2)OCO3)cc1,10%
4,COc1ccccc1NC(=O)c1ccc(C)s1,26.2%
5,CC(C)N1CCc2c(sc(NC(=O)Cc3ccccc3)c2C#N)C1,43.6%
6,O=C(Nc1cccc2c1N(C(=O)c1ccco1)CCC2)c1ccco1,2.88%
7,COC(=O)c1ccc(NC(=O)CSc2nc(N)c(NC(=O)c3ccc(Br)o3)c(=O)[nH]2)cc1,-1.66%
8,Cn1nc(-c2ccc(Cl)cc2)c2cc(C(=O)NCc3ccco3)sc21,79.7% (active)
9,O=S(=O)(NCc1ccccc1Br)c1ccccc1Br,-0.52%
10,O=C(NCc1cccnc1)c1ccc(CS(=O)(=O)c2ccc(Br)cc2)o1,77.4% (active)
11,Cn1nnnc1SCC(=O)Nc1nc2ccccc2s1,50.3% (active)
12,O=C(NNC(=O)c1cccnc1)Nc1ccccc1,-0.59%
13,CCCCn1c(N)c(N(CCOC)C(=O)CSCC(=O)Nc2cccc(C)c2)c(=O)[nH]c1=O,1.66%
14,CC(Sc1nc(-c2ccccc2)cc(C(F)(F)F)n1)C(=O)Nc1ccc2c(c1)OCO2 (stereo not given),5.04%
15,O=C(CSc1nc2ccccc2[nH]1)N/N=C/C=C\c1ccccc1[N+](=O)[O-],26.7%
16,Cc1cc(C)n(CC(O)COc2ccc(C(C)(C)C)cc2)n1 (stereo not given),1.06%
17,Cc1cc(C)c(S(=O)(=O)c2ccccc2)c(OC(=O)c2c(F)cccc2Cl)n1,-0.47%
18,CCOC(=O)c1c(C)n(C)c2ccc(OC)c(NS(=O)(=O)CC)c12,55.7% (active)
19,COc1cc2ccccc2cc1C(=O)Nc1ccc(N2CCOCC2)cc1,95.9% (active)
20,Cc1cccc(CS(=O)(=O)c2ncc(Cl)c(C(=O)Nc3ccc(F)cc3)n2)c1,27.3%
21,C=CCN1C(=O)C2(OCCCO2)c2cccc(Cl)c21,-2.96%
22,CC(C)CNC(=S)Nc1ccc(F)cc1,-0.24%
23,O=C(CSc1nccc(=O)[nH]1)Nc1ccc(N2CCOCC2)c(Cl)c1,0.92%
24,Cc1nc(Cl)cc(N/N=C/c2ccccc2)n1,23.2%
25,COc1ccc(S(=O)(=O)N2CCCCC2)cc1NC(=O)COc1ccccc1,-0.98%
